These results are taken from paper PMC7862700, “An all-to-all approach to the identification of sequence-specific readers for epigenetic DNA modifications on cytosine”.

What all share (assay): DAPPL (digital affinity profiling via proximity ligation, sequencing); 10 mM Tris-HCl pH 7.5, 50 mM NaCl, 1 mM DTT, 4% glycerol, room temperature, 30 min; GST-TFs on glutathione beads, 16-mer random dsDNA library, 0.1% formaldehyde crosslink after washing; high values mean tight binding
Assay [1] addresses T1, FEV (Homo sapiens, UniProt Q99581 1-238).
T1 sequence: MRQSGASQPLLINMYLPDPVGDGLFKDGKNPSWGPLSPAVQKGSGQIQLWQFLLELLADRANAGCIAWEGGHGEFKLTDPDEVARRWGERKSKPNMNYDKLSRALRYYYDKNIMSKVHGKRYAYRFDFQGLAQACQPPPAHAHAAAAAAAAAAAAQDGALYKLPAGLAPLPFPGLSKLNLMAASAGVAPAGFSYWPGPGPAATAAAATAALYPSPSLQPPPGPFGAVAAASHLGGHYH
The note with it: protein: recombinant; tags: N-terminal GST; dsDNA, one strand shown. The method, boiled down: (§1)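 After expression in yeast as GST fusions, human transcription factors were bound to glutathione beads, DNA-barcoded and mixed with a tag-only sample. The pools were incubated with 200 nmole of a 16-mer random double-stranded DNA library in Tris/NaCl/DTT/glycerol buffer (30 min, room temperature), washed and crosslinked with 0.1% formaldehyde. Proximity ligation with BsaI/T4 ligase ran for 1 h at 37 °C, before PCR amplification and sequencing on an Illumina NextSeq500. Binding signal is a hexamer's read frequency for a factor divided by its frequency for the tag-only sample.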

Assay [2] deals with ETV5 (Homo sapiens, UniProt P41161 1-510). The following applies: protein: recombinant; tags: N-terminal GST; dsDNA, one strand shown. The method, boiled down:
as §1

The target of assay [3] is HSF1 (Homo sapiens, UniProt Q00613 1-529). The following applies: protein: recombinant; tags: N-terminal GST; chain copies: 3; dsDNA, one strand shown. In a few lines: as §1
Chain of HSF1 (Q00613 whole entry): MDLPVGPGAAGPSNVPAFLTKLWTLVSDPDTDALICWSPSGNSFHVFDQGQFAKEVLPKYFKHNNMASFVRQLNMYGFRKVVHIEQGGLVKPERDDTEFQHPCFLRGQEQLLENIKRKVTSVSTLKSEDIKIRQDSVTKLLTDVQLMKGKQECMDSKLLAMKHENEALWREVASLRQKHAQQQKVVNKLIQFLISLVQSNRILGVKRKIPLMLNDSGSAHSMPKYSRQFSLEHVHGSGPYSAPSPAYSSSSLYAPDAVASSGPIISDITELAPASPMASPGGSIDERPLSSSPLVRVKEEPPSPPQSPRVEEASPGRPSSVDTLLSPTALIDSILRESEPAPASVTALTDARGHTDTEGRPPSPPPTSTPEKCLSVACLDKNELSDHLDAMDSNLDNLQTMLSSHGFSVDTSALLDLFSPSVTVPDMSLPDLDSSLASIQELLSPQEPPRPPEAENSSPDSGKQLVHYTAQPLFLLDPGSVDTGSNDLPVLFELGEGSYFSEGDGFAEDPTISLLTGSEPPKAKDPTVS
For assay [4], the target named is T2, SPIC (Homo sapiens, UniProt Q8N5J4 1-248).
T2 sequence: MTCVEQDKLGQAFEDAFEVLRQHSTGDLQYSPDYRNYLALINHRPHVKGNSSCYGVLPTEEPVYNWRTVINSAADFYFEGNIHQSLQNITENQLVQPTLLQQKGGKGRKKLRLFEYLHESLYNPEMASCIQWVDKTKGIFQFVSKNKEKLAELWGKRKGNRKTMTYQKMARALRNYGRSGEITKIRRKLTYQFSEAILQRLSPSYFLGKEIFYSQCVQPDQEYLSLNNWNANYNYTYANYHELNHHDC
The note with it: protein: recombinant; tags: N-terminal GST; dsDNA, one strand shown. The method, boiled down:
as §1

In assay [5] the target is ELF4 (Homo sapiens, UniProt Q99607 1-663). The following applies: protein: recombinant; tags: N-terminal GST; dsDNA, one strand shown. In a few lines: as §1
Chain of ELF4 (Q99607 whole entry): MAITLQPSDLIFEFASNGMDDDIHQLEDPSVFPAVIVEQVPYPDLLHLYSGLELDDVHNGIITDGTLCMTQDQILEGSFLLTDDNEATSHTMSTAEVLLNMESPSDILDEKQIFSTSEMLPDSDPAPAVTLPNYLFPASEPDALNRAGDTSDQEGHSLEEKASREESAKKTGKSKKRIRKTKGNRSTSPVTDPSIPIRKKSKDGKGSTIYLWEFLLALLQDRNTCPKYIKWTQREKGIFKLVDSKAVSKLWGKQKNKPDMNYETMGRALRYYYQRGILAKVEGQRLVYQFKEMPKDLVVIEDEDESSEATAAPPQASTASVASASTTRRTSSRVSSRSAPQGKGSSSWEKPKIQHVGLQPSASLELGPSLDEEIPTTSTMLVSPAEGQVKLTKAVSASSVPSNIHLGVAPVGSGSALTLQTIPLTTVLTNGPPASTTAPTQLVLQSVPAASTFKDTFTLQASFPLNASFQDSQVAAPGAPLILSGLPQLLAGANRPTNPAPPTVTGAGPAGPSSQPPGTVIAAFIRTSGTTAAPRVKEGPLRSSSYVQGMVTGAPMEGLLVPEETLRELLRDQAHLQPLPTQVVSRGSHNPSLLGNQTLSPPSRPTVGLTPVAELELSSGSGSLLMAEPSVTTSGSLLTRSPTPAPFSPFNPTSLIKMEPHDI
Assay [6] deals with T3, ELK4 (Homo sapiens, UniProt P28324-2 1-405).
T3 sequence: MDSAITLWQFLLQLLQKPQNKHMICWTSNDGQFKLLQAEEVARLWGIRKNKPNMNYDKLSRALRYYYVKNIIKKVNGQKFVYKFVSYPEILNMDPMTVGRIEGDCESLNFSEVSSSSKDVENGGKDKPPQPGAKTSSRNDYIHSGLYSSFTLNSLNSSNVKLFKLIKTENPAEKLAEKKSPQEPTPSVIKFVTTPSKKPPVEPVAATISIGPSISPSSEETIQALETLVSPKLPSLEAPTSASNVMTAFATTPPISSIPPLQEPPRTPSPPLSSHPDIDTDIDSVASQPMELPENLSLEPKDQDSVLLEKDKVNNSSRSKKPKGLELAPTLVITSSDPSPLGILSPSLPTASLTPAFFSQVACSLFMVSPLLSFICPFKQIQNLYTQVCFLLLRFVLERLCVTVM
The note with it: protein: recombinant; tags: N-terminal GST; dsDNA, one strand shown. In a few lines:
as §1

Assay [7] has as its target T4, ETV2 (Homo sapiens, UniProt O00321 1-342).
T4 sequence: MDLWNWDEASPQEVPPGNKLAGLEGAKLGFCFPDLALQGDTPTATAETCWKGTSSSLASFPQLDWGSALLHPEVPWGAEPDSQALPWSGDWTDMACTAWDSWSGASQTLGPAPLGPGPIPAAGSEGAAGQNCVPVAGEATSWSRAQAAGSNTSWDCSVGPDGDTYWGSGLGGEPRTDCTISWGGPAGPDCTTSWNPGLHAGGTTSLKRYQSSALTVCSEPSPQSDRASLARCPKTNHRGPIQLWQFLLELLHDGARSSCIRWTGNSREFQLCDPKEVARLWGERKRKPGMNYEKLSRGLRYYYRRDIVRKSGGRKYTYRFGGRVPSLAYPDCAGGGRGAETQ
The note with it: protein: recombinant; tags: N-terminal GST; dsDNA, one strand shown. The method, boiled down:
as §1

In assay [8] the target is T5, ELF3 (Homo sapiens, UniProt P78545 1-371).
T5 sequence: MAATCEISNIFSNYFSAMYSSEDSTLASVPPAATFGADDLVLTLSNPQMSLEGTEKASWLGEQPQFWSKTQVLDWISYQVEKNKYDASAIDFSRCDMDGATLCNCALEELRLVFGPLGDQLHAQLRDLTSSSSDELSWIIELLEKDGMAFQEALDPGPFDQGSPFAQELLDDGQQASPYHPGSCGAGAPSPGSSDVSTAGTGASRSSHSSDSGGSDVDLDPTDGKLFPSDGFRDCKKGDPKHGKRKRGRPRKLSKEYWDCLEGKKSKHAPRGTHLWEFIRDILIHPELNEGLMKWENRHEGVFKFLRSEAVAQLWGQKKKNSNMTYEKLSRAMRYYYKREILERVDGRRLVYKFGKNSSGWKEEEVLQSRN
The note with it: protein: recombinant; tags: N-terminal GST; dsDNA, one strand shown. In a few lines:
as §1

Assay [9] has as its target CRX (Homo sapiens, UniProt O43186 1-299). The following applies: protein: recombinant; tags: N-terminal GST; dsDNA, one strand shown. The method, boiled down:
as §1

For assay [10], the target named is ETV1 (Homo sapiens, UniProt P50549 1-477). The note with it: protein: recombinant; tags: N-terminal GST; dsDNA, one strand shown. The method, boiled down:
as §1

The target in assay [11] is T6, ERF (Homo sapiens, UniProt P50548 1-548).
T6 sequence: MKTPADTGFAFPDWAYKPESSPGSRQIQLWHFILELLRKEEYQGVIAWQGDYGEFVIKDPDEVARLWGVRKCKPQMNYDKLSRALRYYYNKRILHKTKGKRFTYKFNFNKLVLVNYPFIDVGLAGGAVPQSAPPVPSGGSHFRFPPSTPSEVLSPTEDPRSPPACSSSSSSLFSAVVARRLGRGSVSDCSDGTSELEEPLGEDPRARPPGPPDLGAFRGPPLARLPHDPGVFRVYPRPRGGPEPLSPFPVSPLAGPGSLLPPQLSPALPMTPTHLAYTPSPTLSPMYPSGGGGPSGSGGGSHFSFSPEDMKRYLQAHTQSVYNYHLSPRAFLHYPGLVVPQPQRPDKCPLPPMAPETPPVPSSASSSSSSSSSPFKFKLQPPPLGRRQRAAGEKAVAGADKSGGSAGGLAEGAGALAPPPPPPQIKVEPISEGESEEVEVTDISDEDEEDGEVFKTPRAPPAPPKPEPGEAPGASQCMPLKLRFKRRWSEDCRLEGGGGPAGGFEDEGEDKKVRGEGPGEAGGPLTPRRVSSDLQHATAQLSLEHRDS
The following applies: protein: recombinant; tags: N-terminal GST; dsDNA, one strand shown. In a few lines:
as §1

Assay [12] has as its target T7, ETV3L (Homo sapiens, UniProt Q6ZN32 1-361).
T7 sequence: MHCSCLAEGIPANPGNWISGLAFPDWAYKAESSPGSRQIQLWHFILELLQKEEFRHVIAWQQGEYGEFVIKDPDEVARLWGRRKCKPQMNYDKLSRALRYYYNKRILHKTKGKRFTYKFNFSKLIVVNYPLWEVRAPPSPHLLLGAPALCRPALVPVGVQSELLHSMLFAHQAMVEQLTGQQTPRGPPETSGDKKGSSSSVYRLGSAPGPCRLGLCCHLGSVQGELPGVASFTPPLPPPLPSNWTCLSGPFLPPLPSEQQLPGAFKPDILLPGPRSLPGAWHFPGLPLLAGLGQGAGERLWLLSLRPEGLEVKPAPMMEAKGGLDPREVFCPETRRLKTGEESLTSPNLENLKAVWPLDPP
The following applies: protein: recombinant; tags: N-terminal GST; dsDNA, one strand shown. The method, boiled down: as §1

Assay [13] deals with T8, ETS2 (Homo sapiens, UniProt P15036 1-469).
T8 sequence: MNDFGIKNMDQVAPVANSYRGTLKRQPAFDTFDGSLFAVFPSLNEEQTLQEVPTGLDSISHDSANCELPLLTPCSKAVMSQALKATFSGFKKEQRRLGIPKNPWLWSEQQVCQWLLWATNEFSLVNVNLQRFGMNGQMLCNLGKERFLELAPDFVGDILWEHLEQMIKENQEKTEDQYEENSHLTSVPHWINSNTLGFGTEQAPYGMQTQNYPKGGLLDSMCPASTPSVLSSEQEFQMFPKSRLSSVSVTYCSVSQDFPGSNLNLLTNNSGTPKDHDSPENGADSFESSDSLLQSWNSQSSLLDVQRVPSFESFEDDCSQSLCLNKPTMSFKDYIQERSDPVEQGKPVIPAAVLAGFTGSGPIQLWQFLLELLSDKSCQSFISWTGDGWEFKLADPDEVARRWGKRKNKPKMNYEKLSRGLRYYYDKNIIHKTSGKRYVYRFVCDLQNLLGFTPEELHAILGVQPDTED
The note with it: protein: recombinant; tags: N-terminal GST; dsDNA, one strand shown. In a few lines:
as §1

The target of assay [14] is T9, SPDEF (Homo sapiens, UniProt O95238 1-335).
T9 sequence: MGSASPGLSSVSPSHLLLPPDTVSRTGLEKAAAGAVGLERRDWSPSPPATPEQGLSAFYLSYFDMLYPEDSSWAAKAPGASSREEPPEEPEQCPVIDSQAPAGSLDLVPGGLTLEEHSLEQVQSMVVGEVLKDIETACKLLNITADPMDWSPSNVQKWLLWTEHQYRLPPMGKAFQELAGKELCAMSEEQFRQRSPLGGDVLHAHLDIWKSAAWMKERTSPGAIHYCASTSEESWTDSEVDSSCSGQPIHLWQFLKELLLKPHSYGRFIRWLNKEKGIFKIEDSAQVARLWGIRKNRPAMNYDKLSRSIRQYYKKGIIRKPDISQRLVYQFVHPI
The note with it: protein: recombinant; tags: N-terminal GST; dsDNA, one strand shown. The method, boiled down:
as §1

Assay [15] concerns the target T10, ETV7 (Homo sapiens, UniProt Q9Y603 1-341).
T10 sequence: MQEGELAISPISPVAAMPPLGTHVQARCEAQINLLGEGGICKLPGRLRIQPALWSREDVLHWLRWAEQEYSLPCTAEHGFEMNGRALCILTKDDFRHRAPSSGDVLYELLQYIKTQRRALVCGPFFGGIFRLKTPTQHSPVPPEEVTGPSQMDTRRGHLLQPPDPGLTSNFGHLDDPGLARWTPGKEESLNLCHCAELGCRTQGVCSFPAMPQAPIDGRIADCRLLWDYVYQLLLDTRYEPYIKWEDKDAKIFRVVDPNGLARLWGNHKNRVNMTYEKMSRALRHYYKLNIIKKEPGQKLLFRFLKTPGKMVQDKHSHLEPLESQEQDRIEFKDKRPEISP
The note with it: protein: recombinant; tags: N-terminal GST; dsDNA, one strand shown. The method, boiled down: as §1

In assay [16] the target is T11, ELF5 (Homo sapiens, UniProt Q9UKW6-2 1-255).
T11 sequence: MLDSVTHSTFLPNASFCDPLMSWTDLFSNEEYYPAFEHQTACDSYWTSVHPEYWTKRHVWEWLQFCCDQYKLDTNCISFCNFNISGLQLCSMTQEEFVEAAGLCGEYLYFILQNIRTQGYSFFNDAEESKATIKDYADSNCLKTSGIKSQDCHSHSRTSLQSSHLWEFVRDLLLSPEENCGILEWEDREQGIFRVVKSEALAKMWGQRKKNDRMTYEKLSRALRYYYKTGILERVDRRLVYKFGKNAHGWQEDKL
The following applies: protein: recombinant; tags: N-terminal GST; dsDNA, one strand shown. The method, boiled down:
as §1

Assay [17] has as its target T12, ETV3 (Homo sapiens, UniProt P41162-2 1-143).
T12 sequence: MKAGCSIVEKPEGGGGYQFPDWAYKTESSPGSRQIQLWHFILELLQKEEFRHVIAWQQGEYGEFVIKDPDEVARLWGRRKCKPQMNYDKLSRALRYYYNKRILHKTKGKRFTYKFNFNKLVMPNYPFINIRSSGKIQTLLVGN
The following applies: protein: recombinant; tags: N-terminal GST; dsDNA, one strand shown. The method, boiled down: as §1

Assay [18] deals with ETV6 (Homo sapiens, UniProt P41212 1-452). The following applies: protein: recombinant; tags: N-terminal GST; dsDNA, one strand shown. The method, boiled down: as §1
Chain of ETV6 (P41212 whole entry): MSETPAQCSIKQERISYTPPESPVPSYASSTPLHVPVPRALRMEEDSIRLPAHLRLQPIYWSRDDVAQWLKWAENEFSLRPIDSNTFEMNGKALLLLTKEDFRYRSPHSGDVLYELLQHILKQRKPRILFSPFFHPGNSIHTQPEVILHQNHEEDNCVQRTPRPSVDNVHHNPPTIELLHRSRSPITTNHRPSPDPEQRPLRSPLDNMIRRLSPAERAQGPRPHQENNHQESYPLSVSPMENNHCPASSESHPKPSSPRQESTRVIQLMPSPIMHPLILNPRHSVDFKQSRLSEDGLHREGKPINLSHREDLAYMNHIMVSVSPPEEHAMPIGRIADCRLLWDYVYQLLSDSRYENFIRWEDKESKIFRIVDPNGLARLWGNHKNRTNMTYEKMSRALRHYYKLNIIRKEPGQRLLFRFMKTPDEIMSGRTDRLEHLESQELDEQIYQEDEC

Chain of ETV1 (P50549 whole entry): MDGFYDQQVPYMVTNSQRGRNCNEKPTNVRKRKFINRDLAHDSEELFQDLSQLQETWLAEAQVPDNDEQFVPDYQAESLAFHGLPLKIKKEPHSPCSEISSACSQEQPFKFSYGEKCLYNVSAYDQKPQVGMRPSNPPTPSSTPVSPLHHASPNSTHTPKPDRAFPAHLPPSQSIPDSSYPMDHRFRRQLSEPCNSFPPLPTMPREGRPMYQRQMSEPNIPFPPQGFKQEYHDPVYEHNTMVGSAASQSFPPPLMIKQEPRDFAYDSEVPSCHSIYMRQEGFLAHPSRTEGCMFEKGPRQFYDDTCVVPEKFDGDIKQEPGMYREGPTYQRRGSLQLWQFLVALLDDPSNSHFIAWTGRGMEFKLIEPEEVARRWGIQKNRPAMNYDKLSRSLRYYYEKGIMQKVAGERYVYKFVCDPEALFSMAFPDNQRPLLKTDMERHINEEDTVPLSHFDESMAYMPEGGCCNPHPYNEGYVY
Chain of ETV5 (P41161 whole entry): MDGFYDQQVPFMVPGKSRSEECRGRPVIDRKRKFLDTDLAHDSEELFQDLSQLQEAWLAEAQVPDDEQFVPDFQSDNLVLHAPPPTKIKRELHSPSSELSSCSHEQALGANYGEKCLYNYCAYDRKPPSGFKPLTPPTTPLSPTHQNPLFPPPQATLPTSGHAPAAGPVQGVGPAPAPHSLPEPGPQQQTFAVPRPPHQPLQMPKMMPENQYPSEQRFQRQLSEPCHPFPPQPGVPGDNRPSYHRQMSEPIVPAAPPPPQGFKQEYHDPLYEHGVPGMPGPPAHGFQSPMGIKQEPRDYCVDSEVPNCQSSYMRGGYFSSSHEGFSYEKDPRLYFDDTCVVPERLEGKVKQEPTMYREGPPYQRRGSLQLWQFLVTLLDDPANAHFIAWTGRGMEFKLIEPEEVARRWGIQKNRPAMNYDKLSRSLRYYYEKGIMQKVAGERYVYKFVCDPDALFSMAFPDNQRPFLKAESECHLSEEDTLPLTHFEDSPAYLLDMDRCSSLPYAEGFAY
Chain of CRX (O43186 whole entry): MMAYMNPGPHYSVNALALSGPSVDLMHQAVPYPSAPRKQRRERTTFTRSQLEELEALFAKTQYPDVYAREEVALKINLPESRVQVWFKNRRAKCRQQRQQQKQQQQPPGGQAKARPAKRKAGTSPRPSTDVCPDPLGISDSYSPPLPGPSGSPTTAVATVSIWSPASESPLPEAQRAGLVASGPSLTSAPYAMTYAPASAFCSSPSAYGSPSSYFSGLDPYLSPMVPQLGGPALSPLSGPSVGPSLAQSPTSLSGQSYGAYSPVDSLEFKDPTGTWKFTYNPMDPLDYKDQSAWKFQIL

Take GGCTCT: the binding signal in [1] is 1.35 fold enrichment (6-mer frequency, TF over GST control); in assay [2], 1.19 fold enrichment (6-mer frequency, TF over GST control); in [3], 1.32 fold enrichment (6-mer frequency, TF over GST control); in [4] it was 1.34 fold enrichment (6-mer frequency, TF over GST control); in [5], 1.37 fold enrichment (6-mer frequency, TF over GST control); in assay [6], 1.22 fold enrichment (6-mer frequency, TF over GST control). Moreover, the binding signal in assay [7] was 1.4 fold enrichment (6-mer frequency, TF over GST control); in assay [8], 1.44 fold enrichment (6-mer frequency, TF over GST control); in [9], 1.27 fold enrichment (6-mer frequency, TF over GST control); in [10], 1.42 fold enrichment (6-mer frequency, TF over GST control); in assay [11], 1.36 fold enrichment (6-mer frequency, TF over GST control); in assay [12], 1.34 fold enrichment (6-mer frequency, TF over GST control). In addition, the binding signal in assay [13] was 1.2 fold enrichment (6-mer frequency, TF over GST control); in [14], 1.13 fold enrichment (6-mer frequency, TF over GST control); in assay [15], 1.44 fold enrichment (6-mer frequency, TF over GST control); in [16] it was 1.15 fold enrichment (6-mer frequency, TF over GST control); in assay [17] it was 1.34 fold enrichment (6-mer frequency, TF over GST control); in [18] it was 1.3 fold enrichment (6-mer frequency, TF over GST control).
